Structures are written as SMILES. In all, about 390,000 compounds went through this assay and about 17,000 (4.4%) were called active. Not shown: some 8% with an inconclusive outcome. Only a selection was taken, and actives are over-represented in it overall. Unmarked numbers belong to inactive results. The call rests on the fitted dose curve; in most records, active means well fitted inhibition curve with a large enough effect; inconclusive means small, poorly fitted or top-dose-only effect; inactive means no such curve, though single readings can be large or run the other way.
On the % scale 0 is the no-effect control and ±100 the full control effect; potency means the concentration at half of the fitted maximal effect.

In this test the target is Lysine-specific demethylase 4A (Homo sapiens) (UniProt O75164). The experiment in a line: qHTS Assay for Inhibitors of JMJD2A-Tudor Domain. Further: nearly all actives have a fitted effect of over 50% in size. As to conditions: AlphaScreen JMJD2A-Tudor / H3K4me3 peptide binding; series mostly up to 114 µM; activity change, negative = inhibition: at the top concentration.
Sequence of Lysine-specific demethylase 4A (Homo sapiens) (O75164 whole entry, looked up, the tested form may be a part): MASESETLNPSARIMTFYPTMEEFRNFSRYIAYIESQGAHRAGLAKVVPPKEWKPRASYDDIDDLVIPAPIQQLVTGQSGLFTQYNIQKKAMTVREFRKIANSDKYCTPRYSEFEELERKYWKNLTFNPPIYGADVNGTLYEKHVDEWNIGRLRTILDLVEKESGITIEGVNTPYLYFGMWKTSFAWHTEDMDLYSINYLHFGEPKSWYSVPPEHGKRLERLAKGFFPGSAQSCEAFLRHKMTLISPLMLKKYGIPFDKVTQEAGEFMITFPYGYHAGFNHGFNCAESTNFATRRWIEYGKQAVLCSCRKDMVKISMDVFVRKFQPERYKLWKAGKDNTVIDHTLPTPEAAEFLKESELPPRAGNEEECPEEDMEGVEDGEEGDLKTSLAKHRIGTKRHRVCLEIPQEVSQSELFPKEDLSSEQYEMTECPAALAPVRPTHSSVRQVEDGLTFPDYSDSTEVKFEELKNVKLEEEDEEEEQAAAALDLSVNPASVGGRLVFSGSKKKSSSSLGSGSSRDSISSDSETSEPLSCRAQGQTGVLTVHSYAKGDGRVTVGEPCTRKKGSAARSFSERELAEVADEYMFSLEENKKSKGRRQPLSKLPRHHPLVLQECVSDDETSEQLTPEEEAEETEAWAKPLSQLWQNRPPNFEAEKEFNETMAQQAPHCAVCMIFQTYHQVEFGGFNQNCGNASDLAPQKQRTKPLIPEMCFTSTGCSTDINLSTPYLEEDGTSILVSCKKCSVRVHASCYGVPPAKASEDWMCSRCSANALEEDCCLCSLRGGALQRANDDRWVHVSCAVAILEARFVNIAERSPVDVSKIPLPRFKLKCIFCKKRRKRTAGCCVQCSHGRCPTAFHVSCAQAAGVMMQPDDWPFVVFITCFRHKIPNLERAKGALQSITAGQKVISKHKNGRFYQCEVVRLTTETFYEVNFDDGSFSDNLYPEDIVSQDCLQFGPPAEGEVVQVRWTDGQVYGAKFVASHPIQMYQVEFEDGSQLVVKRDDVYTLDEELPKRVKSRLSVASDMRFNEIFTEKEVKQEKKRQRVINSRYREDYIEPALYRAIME
With `CCNC(=S)NNC(=O)C1CCN(Cc2ccccc2)CC1`, the “activity change, negative = inhibition” value is -11%.

Regarding `CSC1=N/C(=C\C=C\c2cccs2)C(=O)S1`, the Potency is 12.6 µM (active). As for `CCN1CCN(C(=O)N[C@@H](C(=O)N[C@@H]2C(=O)N3C(C(=O)O)=C(CSc4nnnn4C)CS[C@H]23)c2ccc(O)cc2)C(=O)C1=O`, the “activity change, negative = inhibition” value was -11%. Still for that read-out and setting: as for `O=C(CN1CCC(O)(c2ccccc2)CC1)Nc1ccc2c(c1)OCCO2`, the figure is -14.5%. Regarding `CCOc1ccccc1OCCCNCc1ccccc1`, the Potency is 5.01 µM (active). For `O=C(Nc1ccc2nc(SCCOc3ccccc3)sc2c1)c1ccco1`, the “activity change, negative = inhibition” value was -11.9%. The same measure, in the same setting: as for `CC(=O)c1ccc(NC(=O)Cn2c(=O)oc3ccccc32)cc1`, the figure is -6.82%; as for `O=C(CSc1ncn[nH]1)Nc1ccnc2ccccc12`, -14.5%. The same measure, in the same setting: under `CCc1cccc(CC)c1NC(=O)Cn1c(=O)c(-c2cc(C)ccc2NC(C)=O)nc2ccccc21` stands -16.2%; under `CCOC(=O)c1c(S(=O)(=O)N2CCC(C(=O)NCc3ccccc3OC)CC2)c(C)n(C)c1C`, -14%. `Cc1ccc(CC2CC(=O)N(c3ccc4c(c3)OCCO4)C2=O)cc1` (stereo not drawn): the “activity change, negative = inhibition” value was -8.3%. Take `CC(C)(C)c1ccc(C(=O)Nc2ccc3c(c2)CCCN3C(=O)c2cccs2)cc1`: the “activity change, negative = inhibition” value is -23.5%. Consider `CN(c1ccccc1)S(=O)(=O)c1ccc2[nH]c(=O)[nH]c2c1`, for which the “activity change, negative = inhibition” value was -18.4%. Regarding `Cc1ccc(C)c2c1cc(C)c1nnc(SCC(=O)Nc3cccc(C(=O)O)c3)n12`, the Potency was 12.6 µM (active).

For the compound `COc1ccc2oc(=O)c(-c3cn4c(n3)sc3cc(OC)ccc34)cc2c1`, the “activity change, negative = inhibition” value was -17%. Turning to `CCOc1ccc(CCNC(=O)c2cc3c(=O)n(C)c4ccccc4c3n2C)cc1`, the “activity change, negative = inhibition” value is -18.5%.

As for `CCOc1ccccc1/C=N/Nc1nc2ccccc2o1`, the Potency was 17.8 µM (active). On to `COC(=O)C(C)C1Sc2ccccc2NC1=O` (stereo not drawn), for which the “activity change, negative = inhibition” value is 0.685%. On the same count and under the same terms, under `O=C(Nc1nnc(-c2ccccc2)o1)c1cccc(S(=O)(=O)N2CCOCC2)c1` stands -5.56%; under `COc1ccc(OC)c(Nc2nc3ccccc3n3cnnc23)c1`, -5.88% [at 11.4 µM]; under `Cc1ccc(/C=C(\C#N)C(=O)Nc2cc(C)ccc2C)cc1`, -13.4%.

On to `O=C(CSc1nc(=O)n(Cc2cccnc2)c2c1CCC2)Nc1ccc(F)cc1F`, for which the “activity change, negative = inhibition” value is -1.3%. On the same count and under the same terms, as for `COc1ccccc1NC(=O)CSC1=Nc2ccccc2C2=NC(CC(=O)NCc3cccs3)C(=O)N12` (stereo not drawn), the figure is -15.7%; as for `COc1ccc(C)cc1NC(=O)CCc1c(C)nn(-c2ccc(N3CCOCC3)nn2)c1C`, -25%; as for `O=C(c1ccc2c(c1)N(Cc1ccc(Cl)cc1)C(=O)c1ccccc1S2(=O)=O)N1CCCCC1`, -14.8%. Turning to `Cc1ccc(C(=O)N2CC(=O)Nc3ccc(F)cc3C2c2ccc(F)cc2)cc1` (stereo not drawn), the “activity change, negative = inhibition” value was -6.29%. The same measure, in the same setting: as for `CCn1c(/C=C/c2ccc([N+](=O)[O-])o2)nc2ccccc2c1=O`, the figure is -16.8% [at 57.1 µM]. For the compound `O=C(Cn1ncn2nc(-c3cccs3)cc2c1=O)NCc1cccc(Br)c1`, the “activity change, negative = inhibition” value is 0%.

`Cc1ccc(N2C(=O)CC(Sc3ncn[nH]3)C2=O)cc1` (stereo not drawn): the Potency was 28.2 µM (active). As to `CCCCOc1ccc(C(=O)N2CC(=O)Nc3ccc(Br)cc3C2c2ccc(F)cc2)cc1` (stereo not drawn), the “activity change, negative = inhibition” value is -23.9%.

Turning to `CC1(C)CC(N2CCN(C(c3ccccc3)c3ccccc3)CC2)=CC(=[N+]2CCCCC2)C1`, the Potency is 25.1 µM (active). With `CCCCN1C(=O)/C(=C/C=C2/C=Cc3ccccc3N2CC)SC1=S`, the “activity change, negative = inhibition” value was -28.7%. Regarding `COc1ccc(CCNc2nc(-c3ccc(Cl)cc3)cc(C(F)(F)F)n2)cc1OC`, the “activity change, negative = inhibition” value is 8.53%. The same measure, in the same setting: as for `COc1ccc(CCOC2OC(CO)C(OC(=O)/C=C/c3ccc(O)c(OC)c3)C(O[C@H]3O[C@@H](C)[C@H](O)[C@@H](O)[C@H]3O)C2O)cc1O` (stereo partly drawn), the figure is -23.8%. On to `CCOc1ccc(NC(=O)CCS(=O)(=O)c2cccc3nsnc23)cc1`, for which the “activity change, negative = inhibition” value is -25%. In the case of `CCC(=O)Nc1nc(C)c(C(=O)Nc2cccc(Cl)c2)s1`, the “activity change, negative = inhibition” value was -14.8%. As for `Cn1c(SCc2nc3ccccc3s2)nnc1-c1ccc2c(c1)OCO2`, the Potency is 31.6 µM (active). For `CCn1c(CNS(=O)(=O)c2ccc(Cl)cc2)n[nH]c1=S`, the Potency was 10 µM (active). As for `COc1cc(NC(=O)c2nc3ccccc3nc2C)cc(OC)c1OC`, the “activity change, negative = inhibition” value was -18.5%. On to `Cc1cccc(N2CCN(Cc3c(C)n(C)n(-c4ccccc4)c3=O)CC2)c1C`, for which the “activity change, negative = inhibition” value is -8.21%. Same read-out and setting: as for `CCOc1ccc(NC(=O)CSc2c3c(nc4ccccc24)CCCC3)cc1`, the figure is -19%. Regarding `COc1ccc(OC)c(NC(=O)C2CCCN(S(=O)(=O)c3ccc4c(c3)CCCC(=O)N4)C2)c1` (stereo not drawn), the “activity change, negative = inhibition” value is -25.2%.

For `CCCNC(=O)C1CCC(Cn2c(=O)c3sccc3n(Cc3ccccc3F)c2=O)CC1` (stereo not drawn), the “activity change, negative = inhibition” value is -1.33%. Still for that read-out and setting: under `Cc1cc(-c2ccccc2)n2nc(-c3ccccc3)cc2n1` stands 260%. For the compound `COc1cc(OC)cc(-c2nc3nc(C)c(CCC(=O)Nc4ccc(C)cc4)c(C)n3n2)c1`, the “activity change, negative = inhibition” value was -21.2%. The same measure, in the same setting: under `CCC(=O)Nc1c(C(=O)N2CCN(c3ccc(F)cc3)CC2)oc2ccccc12` stands -26.9%. The same measure, in the same setting: as for `CCOc1ccc(CC(=O)NCCc2csc3nc(-c4ccccc4F)nn23)cc1`, the figure is -13.4%. For the compound `O=S(=O)(NC1CC1)c1ccc(Cl)cc1`, the “activity change, negative = inhibition” value is -7.53%.

The values are drawn from PubChem BioAssay AID504339 (National Center for Advancing Translational Sciences (NCATS), 2011).
